Test results published in ChEMBL document CHEMBL1157539, “Thousands of chemical starting points for antimalarial lead identification” (Nature, 2010).

Tested on: Plasmodium falciparum
Assay: GSK_TCMDC: Inhibition of Plasmodium falciparum 3D7 in whole red blood cells, using parasite LDH activity as an index of growth. Test compounds present at 2uM
Format: functional

SMILES | Inhibition [%]
Cc1ccc(CC(C)NCC(O)c2cccc(Cl)c2)cc1F.Cl (stereo unspecified) | 95
CNCCN(C)C(=O)Oc1c(Cl)c(C)nc(C)c1-c1ccc(Oc2ccc(OC(F)(F)F)cc2)cc1.Cl | 97
COC(=O)c1ccc(CC(C)NCC(O)c2cccc(OCc3ccccc3)c2)cc1.Cl (stereo unspecified) | 86
COC(=O)c1ccc(CC(C)NCC(O)c2cccc(I)c2)cc1 (stereo unspecified) | 87
CC(C)CNCc1cccc(-c2ccc(CN(C(=O)c3cccs3)C3CCN(Cc4ccccc4)CC3)cc2)c1.O=C(O)C(F)(F)F | 85
Oc1ccc(CN2CCN(CCOC(c3ccccc3)c3ccccc3)CC2)cc1Cl | 98
Cc1c(C(=O)NC2CCC(CN3CCC(c4c[nH]c5ccccc45)CC3)CC2)cnn1-c1c(Cl)cc(Cl)cc1Cl (stereo unspecified) | 100
C#CCN1CCC2=C(C1)c1c(O)cc(C(C)CCCc3ccc(F)cc3)cc1OC2(C)C (stereo unspecified) | 98
COC(=O)c1ccc(CC(C)NCC(O)c2cccc(C(F)(F)F)c2)cc1.Cl (stereo unspecified) | 97
NC(=O)CN1CC=C(c2c[nH]c3ccc(Br)cc23)CC1 | 83
O=C(Nc1ccc(CN2CCC(c3c[nH]c4ccc(O)cc34)CC2)cc1)c1ccc(-c2ccccc2)cc1 | 100
COCCNCc1cccc(-c2cccc(CN(C(=O)Nc3ccccc3)C3CCN(Cc4ccccc4)CC3)c2)c1.O=C(O)C(F)(F)F | 100
COc1ccc(CCNCc2ccc3c(C)cc(N)nc3c2)cc1 | 100
COc1cccc(CC(C)NCC(O)c2cccc(Cl)c2)c1.Cl (stereo unspecified) | 85
O=C(NC1CCC(CN2CCC(c3c[nH]c4ccccc34)CC2)CC1)c1cc(-c2ccccc2Cl)oc1C(F)(F)F (stereo unspecified) | 99
CCc1ccc(CC(C)NCC(O)c2ccccc2)cc1.O (stereo unspecified) | 89
Cc1nc(-c2ccc(-c3ccc(C(=O)Nc4ccc5c(c4)C4(CCNCC4)CO5)cc3)c(C)c2)no1.Cl | 90
CC[C@H]1CN2CC[C@@H]1C[C@H]2[C@H](O)c1cc(-c2cccnc2)nc2ccc(OC)cc12.Cl | 99
Br.CC[C@H]1CN2CC[C@H]1C[C@H]2[C@H](O)c1ccnc2ccc(OC)cc12 | 100

SMILES | Inhibition [%]
CC(Cc1ccc(OCCOc2ccccc2)cc1)NCC(O)c1cccc(Cl)c1 (stereo unspecified) | 99
CCC(C)CN1CCC(N(C)c2cc(NC(=O)c3cccc(C)c3)ccn2)CC1.O=C(O)C(F)(F)F (stereo unspecified) | 93
COC(=O)c1ccc(CC(C)NCC(O)c2cccc(C(F)(F)F)c2)c(Cl)c1 (stereo unspecified) | 99
CC(C)CNCc1ccc(-c2cccc(CN(C(=O)NC3CCCCC3)C3CCN(Cc4ccccc4)CC3)c2)cc1.O=C(O)C(F)(F)F | 98
CN1CCC(N(C)c2nccc(N3CCN(Cc4cncn4Cc4ccccc4)CC3)n2)CC1 | 100
COCCNCc1cccc(-c2ccc(CN(C(=O)Nc3ccccc3)C3CCN(Cc4ccccc4)CC3)cc2)c1.O=C(O)C(F)(F)F | 100
O=C(/C=C/c1ccc(Cl)c(Cl)c1)N1CCC(CN2CCC(c3c[nH]c4ccc(NS(=O)(=O)c5cccs5)cc34)CC2)CC1 | 100
OC(CNCc1ccccc1OC(F)F)c1cccc(C(F)(F)F)c1 (stereo unspecified) | 97
O=C(NC1CCC(CN2CCC(c3c[nH]c4ccccc34)CC2)CC1)c1csc(-c2cccc(Cl)c2Cl)n1 (stereo unspecified) | 99
Oc1ccc(CN2CCN(CCOC(c3ccc(F)cc3)c3ccc(F)cc3)CC2)cc1Cl | 96
COC(=O)c1ccc(CC(C)NCC(O)c2cccc(C(F)(F)F)c2)c(OC)c1 (stereo unspecified) | 100
COc1ccc(C(=O)C2CC2CN2CC=C(c3c(C)[nH]c4ccccc34)CC2)cc1 (stereo unspecified) | 96
CC(Cc1ccc(OCc2ccccc2)c(Cl)c1)NCC(O)c1cccc(C(F)(F)F)c1 (stereo unspecified) | 97
CC[C@H]1CN2CC[C@@H]1C[C@H]2[C@H](O)c1cc(N2CCC(C)CC2)nc2ccc(OC)cc12 | 99
COc1ccc(C(=O)C2CC2CN2CC=C(c3c[nH]c4cccc(Br)c34)CC2)cc1.O=C(O)C(F)(F)F (stereo unspecified) | 88
CC(=O)C1(c2ccccc2)CCN(CCC(NC(=O)c2cc(C(F)(F)F)cc(C(F)(F)F)c2)c2ccc(Cl)c(Cl)c2)CC1.Cl (stereo unspecified) | 91
CCCCCCC(C)c1cc(O)c2c(c1)OC(C)(C)c1ccncc1-2.Cl (stereo unspecified) | 100
CCOc1ccc2nccc([C@@H](O)[C@@H]3C[C@@H]4CCN3C[C@@H]4CC)c2c1.Cl [ETHYLHYDROCUPREINE HYDROCHLORIDE] | 98
COC(=O)c1ccc(CC(C)NCC(O)c2ccc(Cl)c(Cl)c2)cc1 (stereo unspecified) | 87

Tested on: Plasmodium falciparum
Assay: GSK_TCMDC: Inhibition of Plasmodium falciparum Dd2 in whole red blood cells, using parasite LDH activity as an index of growth. Test compounds present at 2uM
Format: functional

SMILES | Inhibition [%]
Cc1ccc(CC(C)NCC(O)c2cccc(Cl)c2)cc1F.Cl (stereo unspecified) | 88
CNCCN(C)C(=O)Oc1c(Cl)c(C)nc(C)c1-c1ccc(Oc2ccc(OC(F)(F)F)cc2)cc1.Cl | 96
COC(=O)c1ccc(CC(C)NCC(O)c2cccc(OCc3ccccc3)c2)cc1.Cl (stereo unspecified) | 37
COC(=O)c1ccc(CC(C)NCC(O)c2cccc(I)c2)cc1 (stereo unspecified) | 54
CC(C)CNCc1cccc(-c2ccc(CN(C(=O)c3cccs3)C3CCN(Cc4ccccc4)CC3)cc2)c1.O=C(O)C(F)(F)F | 40
Oc1ccc(CN2CCN(CCOC(c3ccccc3)c3ccccc3)CC2)cc1Cl | 77
Cc1c(C(=O)NC2CCC(CN3CCC(c4c[nH]c5ccccc45)CC3)CC2)cnn1-c1c(Cl)cc(Cl)cc1Cl (stereo unspecified) | 97
C#CCN1CCC2=C(C1)c1c(O)cc(C(C)CCCc3ccc(F)cc3)cc1OC2(C)C (stereo unspecified) | 90
COC(=O)c1ccc(CC(C)NCC(O)c2cccc(C(F)(F)F)c2)cc1.Cl (stereo unspecified) | 87
NC(=O)CN1CC=C(c2c[nH]c3ccc(Br)cc23)CC1 | 0
O=C(Nc1ccc(CN2CCC(c3c[nH]c4ccc(O)cc34)CC2)cc1)c1ccc(-c2ccccc2)cc1 | 100
COCCNCc1cccc(-c2cccc(CN(C(=O)Nc3ccccc3)C3CCN(Cc4ccccc4)CC3)c2)c1.O=C(O)C(F)(F)F | 65
COc1ccc(CCNCc2ccc3c(C)cc(N)nc3c2)cc1 | 69
COc1cccc(CC(C)NCC(O)c2cccc(Cl)c2)c1.Cl (stereo unspecified) | 76
O=C(NC1CCC(CN2CCC(c3c[nH]c4ccccc34)CC2)CC1)c1cc(-c2ccccc2Cl)oc1C(F)(F)F (stereo unspecified) | 7
CCc1ccc(CC(C)NCC(O)c2ccccc2)cc1.O (stereo unspecified) | 77
Cc1nc(-c2ccc(-c3ccc(C(=O)Nc4ccc5c(c4)C4(CCNCC4)CO5)cc3)c(C)c2)no1.Cl | 15
CC[C@H]1CN2CC[C@@H]1C[C@H]2[C@H](O)c1cc(-c2cccnc2)nc2ccc(OC)cc12.Cl | 99
Br.CC[C@H]1CN2CC[C@H]1C[C@H]2[C@H](O)c1ccnc2ccc(OC)cc12 | 62

SMILES | Inhibition [%]
CC(Cc1ccc(OCCOc2ccccc2)cc1)NCC(O)c1cccc(Cl)c1 (stereo unspecified) | 99
CCC(C)CN1CCC(N(C)c2cc(NC(=O)c3cccc(C)c3)ccn2)CC1.O=C(O)C(F)(F)F (stereo unspecified) | 14
COC(=O)c1ccc(CC(C)NCC(O)c2cccc(C(F)(F)F)c2)c(Cl)c1 (stereo unspecified) | 98
CC(C)CNCc1ccc(-c2cccc(CN(C(=O)NC3CCCCC3)C3CCN(Cc4ccccc4)CC3)c2)cc1.O=C(O)C(F)(F)F | 88
CN1CCC(N(C)c2nccc(N3CCN(Cc4cncn4Cc4ccccc4)CC3)n2)CC1 | 100
COCCNCc1cccc(-c2ccc(CN(C(=O)Nc3ccccc3)C3CCN(Cc4ccccc4)CC3)cc2)c1.O=C(O)C(F)(F)F | 45
O=C(/C=C/c1ccc(Cl)c(Cl)c1)N1CCC(CN2CCC(c3c[nH]c4ccc(NS(=O)(=O)c5cccs5)cc34)CC2)CC1 | 100
OC(CNCc1ccccc1OC(F)F)c1cccc(C(F)(F)F)c1 (stereo unspecified) | 52
O=C(NC1CCC(CN2CCC(c3c[nH]c4ccccc34)CC2)CC1)c1csc(-c2cccc(Cl)c2Cl)n1 (stereo unspecified) | 41
Oc1ccc(CN2CCN(CCOC(c3ccc(F)cc3)c3ccc(F)cc3)CC2)cc1Cl | 87
COC(=O)c1ccc(CC(C)NCC(O)c2cccc(C(F)(F)F)c2)c(OC)c1 (stereo unspecified) | 98
COc1ccc(C(=O)C2CC2CN2CC=C(c3c(C)[nH]c4ccccc34)CC2)cc1 (stereo unspecified) | 94
CC(Cc1ccc(OCc2ccccc2)c(Cl)c1)NCC(O)c1cccc(C(F)(F)F)c1 (stereo unspecified) | 95
CC[C@H]1CN2CC[C@@H]1C[C@H]2[C@H](O)c1cc(N2CCC(C)CC2)nc2ccc(OC)cc12 | 98
COc1ccc(C(=O)C2CC2CN2CC=C(c3c[nH]c4cccc(Br)c34)CC2)cc1.O=C(O)C(F)(F)F (stereo unspecified) | 67
CC(=O)C1(c2ccccc2)CCN(CCC(NC(=O)c2cc(C(F)(F)F)cc(C(F)(F)F)c2)c2ccc(Cl)c(Cl)c2)CC1.Cl (stereo unspecified) | 82
CCCCCCC(C)c1cc(O)c2c(c1)OC(C)(C)c1ccncc1-2.Cl (stereo unspecified) | 61
CCOc1ccc2nccc([C@@H](O)[C@@H]3C[C@@H]4CCN3C[C@@H]4CC)c2c1.Cl [ETHYLHYDROCUPREINE HYDROCHLORIDE] | 99
COC(=O)c1ccc(CC(C)NCC(O)c2ccc(Cl)c(Cl)c2)cc1 (stereo unspecified) | 33
